From PubChem BioAssay AID652054 (National Center for Advancing Translational Sciences (NCATS), 2013) come the findings set out here.

SMILES strings stand for the structures. The campaign covered roughly 360,000 compounds. About 9,100 (2.5%) were called active. Inconclusive results (about 4%) are left out. The entries come from a sample that favours actives as a whole. Values without a mark were called inactive. No stated cut-off is given here; in the data, active means max response below about -50%; inconclusive means no clear call, values can overlap the other calls; inactive means above that.
On the % scale 0 is the no-effect control and ±100 the full control effect.

For the test, the target named is D(3) dopamine receptor (Homo sapiens) (UniProt P35462). The test can be described thus: qHTS of D3 Dopamine Receptor Antagonist: qHTS. The note with it: D3R cells, DiscoveRx beta-arrestin luminescence, antagonist mode; active compounds read low. The method in brief: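 Cells plated overnight at 1500 cells/well, then exposed to library compounds with dopamine controls for 90 minutes at 37 degrees C. DiscoveRx reagent added for 30–60 minutes at room temperature; luminescence read, quantitative HTS format.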
Sequence of D(3) dopamine receptor (Homo sapiens) (P35462 whole entry, looked up): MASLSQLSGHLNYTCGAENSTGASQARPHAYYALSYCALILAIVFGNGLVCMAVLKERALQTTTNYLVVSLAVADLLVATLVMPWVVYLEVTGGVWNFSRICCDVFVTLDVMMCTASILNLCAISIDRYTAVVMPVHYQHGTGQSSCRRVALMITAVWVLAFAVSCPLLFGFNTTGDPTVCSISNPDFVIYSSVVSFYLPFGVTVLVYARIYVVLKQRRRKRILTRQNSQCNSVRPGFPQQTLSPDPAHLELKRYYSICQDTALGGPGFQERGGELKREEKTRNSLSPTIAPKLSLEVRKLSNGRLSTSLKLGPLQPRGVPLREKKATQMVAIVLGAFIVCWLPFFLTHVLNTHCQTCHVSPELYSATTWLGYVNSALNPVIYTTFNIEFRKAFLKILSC
(In general: qHTS replaces the single test concentration by a dilution series.)
For the compound `O=C(Nc1cccc(Cc2ccccc2)c1)Nc1ccc2nc([C@@H]3O[C@H](CO)[C@@H](O)[C@H](O)[C@H]3O)[nH]c2c1`, the max response, negative = inhibition is 32.8%.
In the case of `Cc1cc(C#N)c(SCC(N)=O)nc1-c1ccc(F)cc1`, the max response, negative = inhibition was 9.54%.
Consider `Cc1ccc(CN2CCN(Cc3cccc(C)n3)CC2CCO)cc1` (configuration not stated), for which the max response, negative = inhibition was -24.5%.
Consider `OC[C@@H]1CN(Cc2cccs2)C[C@H](n2cnc3c(Nc4ccccc4)ncnc32)O1`, for which the max response, negative = inhibition was -4.85%.
Turning to `Cc1ccc(S(=O)(=O)N(CCc2ccccc2)c2ccc3c(c2)C2CC3CCN2C(=O)OCc2ccccc2)cc1` (configuration not stated), the max response, negative = inhibition is 0%.
With `CCCNC(=O)C1(C)CCN(Cc2csc(-c3ccc(Cl)cc3)n2)C1` (configuration not stated), the max response, negative = inhibition was -103% (active).
As to `CCC(=O)c1ccc(OCC(=O)N(CC)CC2COc3ccccc3O2)cc1` (configuration not stated), the max response, negative = inhibition is 10.7%.
With `CCN1C(=NCc2ccc(OC)cc2)N[C@@H](CCc2ccccc2)[C@H](C(=O)NCc2ccc(OC)cc2)[C@H]1C` the figure was 4.01%.
For `CCOC(=O)C1CCN(C(=O)/C=C/c2cc(OC)c(OC)c(OC)c2)CC1`, the max response, negative = inhibition is 0.0271%.
`Cc1ccc(C(=O)N[C@H](C(=O)N2CCN(c3ncccn3)CC2)C(C)C)cc1`: the max response, negative = inhibition was 0%.
Consider `COc1ccc(CC(N)c2csc(NC(=O)Nc3ccc(C(C)C)cc3)n2)cc1` (configuration not stated), for which the max response, negative = inhibition is -12.1%.
In the case of `COc1ccc(NC(=O)[C@H](NC(=O)[C@@H]2Cc3ccccc3CN2)c2ccccc2)cc1`, the max response, negative = inhibition was -97.8% (active).
With `CC1(Cc2cccc(C#N)c2)C(=O)Nc2ccc(-c3cccc(C(F)(F)F)c3)cc21` (configuration not stated) the figure was 19.7%; with `CCOc1ccc(NS(=O)(=O)c2ccc(C(=O)NCC(c3ccccc3OC)N3CCCC3)cc2)cc1` (configuration not stated), -13.6%.
The figure for `CN(C)CC/C=C1\c2ccccc2CSc2ccccc21` is -54.4% (active); for `CC1=CC(=C(C#N)c2nc3ccccc3s2)C=C(C)N1c1ccc(F)cc1F` it is -51.3% (active); for `CCc1nnc(NC(=O)CCC(=O)NCc2ccccc2OC)s1` it is 14.9%.
`Cn1cnc(S(=O)(=O)N2C[C@@H](O)COC[C@@H]3O[C@H](CC(=O)NC4CCC4)CC[C@H]32)c1`: the max response, negative = inhibition is 17.2%.
Regarding `Cn1c(=O)[nH]c(=O)c2c1nc(N1CCN(C(c3ccccc3)c3ccccc3)CC1)n2CCO`, the max response, negative = inhibition is 6.48%.
`Cc1ccc(NC(=S)N(CCCN2CCC(C)CC2)Cc2ccco2)cc1`: the max response, negative = inhibition is -63.3% (active).
For the compound `COc1ncnc2c1ncn2CCCNCCN1CCOCC1`, the max response, negative = inhibition was 20.7%.
As to `O=C(NCc1ccc2c(c1)OCO2)c1sccc1Br`, the max response, negative = inhibition was 10.4%.
`CCOC(=O)C1CCN(C(=O)COc2cccc3ccccc23)CC1`: the max response, negative = inhibition was 2.44%.
In the case of `O=C1c2ccccc2C(c2nc3ccccc3[nH]2)N1c1ccccc1` (configuration not stated), the max response, negative = inhibition is 6.4%.
For the compound `CC(=O)c1cccc(S(=O)(=O)N2CCC(n3nnc4cc(F)ccc43)CC2)c1`, the max response, negative = inhibition is -14.5%.
For `COC(=O)C1(C(=O)OC)C[C@H](c2ccccc2)N(Cc2ccccc2OC)[C@@H]1c1ccccc1`, the max response, negative = inhibition was -25.4%.
Take `CC1(C)CC(=O)C=C(NCCCNC2CCCCC2)C1`: the max response, negative = inhibition was 1.63%.
In the case of `Cc1ccc(NC(=S)N(CCN2CCCCC2)Cc2ccco2)cc1C`, the max response, negative = inhibition was -70.4% (active).
In the case of `COc1ccc(-c2coc3c(C(=O)NC(C)C)cccc23)c(C)c1`, the max response, negative = inhibition was 71.6%.
On to `CCN(CC)c1ccc([N+](=O)[O-])cc1C(=O)O`, for which the max response, negative = inhibition was 9.06%.
Turning to `Cc1ccc(CC2CC(=O)N(c3ccc4c(c3)OCCO4)C2=O)cc1` (configuration not stated), the max response, negative = inhibition was 23.1%.
Regarding `COc1ccc(S(=O)(=O)NC(C)C)cc1C(=O)NC1CCCCC1`, the max response, negative = inhibition is 11.4%.
Consider `CN(C(=O)CN1CCN(c2cc(-c3ccc(OCc4ccccc4)cc3)ncn2)CC1)c1ccccc1`, for which the max response, negative = inhibition was 49%.
With `C=CCNC(=S)N1CCc2[nH]c3ccccc3c2C1` the figure was -14.7%.
`CC(=O)c1cccc(-c2cnc3c(NC=O)cc(-c4ccc(N(C)C)cc4)cn23)c1`: the max response, negative = inhibition is 4.39%.
Take `CC(=O)NC(c1cccc(F)c1)c1nc(-c2cccc(F)c2)cs1` (configuration not stated): the max response, negative = inhibition was 2.77%.
Regarding `COc1ccc2sc(-c3ccccc3OC)c(-c3ccc(OCCN4CCCC4)cc3)c2c1`, the max response, negative = inhibition was -83.2% (active).
With `Clc1nc(NC2CCCC2)nc(N2CCOCC2)n1`, the max response, negative = inhibition was 16.5%.
The figure for `CCOC(=O)N1CCN(CCC(=O)Nc2ccccc2)CC1` is -15.4%; for `Cc1cccc(-c2cnc(C(O)c3cc(C)cc(C)c3)[nH]2)c1` (configuration not stated) it is 0%.
As for `c1ccc2c(c1)CSc1sccc1C2=C1CCNCC1`, the max response, negative = inhibition is -65.7% (active).
Take `CCN(CC)CCn1c2c(c(SCC(=O)Nc3nc4ccccc4s3)nc1=O)CCCC2`: the max response, negative = inhibition is -4.31%.
For the compound `CC(C)(C)C(=O)NNC(=O)c1ccc(Oc2cc(Cl)cc(Cl)c2)o1`, the max response, negative = inhibition was 19.5%.
Turning to `Cc1nnc(SCC(=O)N/N=C/c2cn(-c3ccccc3)nc2-c2ccc(F)cc2)n1-c1ccccc1`, the max response, negative = inhibition is -52.1% (active).
For `CCOC(=O)C1(C)CCCN(C(=O)c2cccc(Cl)c2)C1` (configuration not stated), the max response, negative = inhibition was -16.8%.
For `Cc1nn(CCOc2ccccc2)c(=O)n1-c1ccccc1F`, the max response, negative = inhibition was -0.664%.
As to `Cc1ccc(S(=O)(=O)N2[C@@H](Cc3ccccc3)CO[C@H]2CC(=O)OCc2ccccc2)cc1`, the max response, negative = inhibition was -24.9%.
Regarding `COc1cccc(S(=O)(=O)NCc2ccc(C(=O)NCc3ccccn3)cc2)c1`, the max response, negative = inhibition was 8.72%.
As to `CC(C)CN1CCC1(C)C(=O)Nc1ccc(OC(F)F)cc1` (configuration not stated), the max response, negative = inhibition was 12.7%.
`CCOc1ccc(CCNC(=O)COC(=O)c2ccc(C)c(S(=O)(=O)N3CCOCC3)c2)cc1OCC`: the max response, negative = inhibition is -5.11%.
With `Fc1ccccc1/C=N/n1c(-c2cccnc2)n[nH]c1=S` the figure was -11.6%; with `NC(=O)CSc1nnc(-c2cccc(S(=O)(=O)N3CCOCC3)c2)o1`, -19.7%; with `COc1ccc(C(C#N)=C2C=CC(=NO)c3ccccc32)cc1`, -54% (active).
The figure for `Cc1cccc(C)c1-n1nnnc1C1(C)CCC(=O)N1CCOc1ccccc1` (configuration not stated) is 8.1%.
Take `COc1ccc2c(c1)CCCO[C@]21O[C@H](CCO)C[C@H](O)[C@H]1O`: the max response, negative = inhibition was -5.1%.
On to `CCCCN(CC)CCNC(=O)c1[nH]c(C)c(C(C)=O)c1C`, for which the max response, negative = inhibition was -58.3% (active).
For `COc1ccc(-n2nnc3c(=O)n(CC(=O)OCc4ccccc4)cnc32)cc1`, the max response, negative = inhibition is 7.78%.
The figure for `CC(C)c1cc(Cn2c3ccccc3c(=O)n2C(C)Cn2cc(C3CC3)nn2)on1` (configuration not stated) is 0.832%.
Regarding `CN(C)CCNC(=O)c1ccc(-c2cn3c(-c4ccc(Oc5ccccc5)cc4)cnc3cn2)cc1`, the max response, negative = inhibition is -27.6%.
Consider `CC(NCc1nc2ccccc2n1C)C12CC3CC(CC(C3)C1)C2` (configuration not stated), for which the max response, negative = inhibition was -77.6% (active).
With `C[N+](C)(C)CCNC(=O)c1c[nH]c2ccccc12` the figure was 0%; with `O=[N+]([O-])c1ccc(N2CCSCC2)cc1O`, -6.65%; with `C#CCOCCOCCOCCNc1nc(N2CCN(C(=O)CCCCCCCCCCNC(=O)[C@H]([C@@H](C)CC)n3cc(CCCCN=C(N)N)nn3)CC2)nc(N2CCN(C(=O)CCCCCCCCCCNC(=O)[C@H](CO)n3cc(CCCSC)nn3)CC2)n1`, -60.9% (active).
With `O=C(c1ccc(C(F)(F)F)cc1)N1CCC(=O)N([C@H](COCc2ccccc2)Cc2ccccc2)CC1` the figure was -26.4%.
As for `OC[C@@H]1CN(Cc2cccs2)C[C@H](n2cnc3c(NC4CCCC4)ncnc32)O1`, the max response, negative = inhibition was 18.9%.
Take `CN(C)CCOC(=O)C(c1ccccc1)C1(O)CCCC1` (configuration not stated): the max response, negative = inhibition was -12.5%.
As for `O=C1NC[C@@H](CCCCN2CCN(CCc3ccc(O)cc3)C(=O)C2=O)N(CC2CCCCC2)C1=O`, the max response, negative = inhibition is 0%.
Consider `COc1ccccc1CN(C)c1nnnn1-c1ccccc1`, for which the max response, negative = inhibition was 6.89%.
With `CC1CCCCN1S(=O)(=O)c1ccc(C(=O)Nc2nnc(-c3cccs3)o2)cc1` (configuration not stated) the figure was -63.3% (active); with `Nc1ncnc2c1ncn2[C@@H]1O[C@H](C(=O)NCC(F)(F)F)[C@@H](O)[C@H]1O`, 14.5%.
As for `CN=C1C=C/C(=N/N=c2\ccn(O)cc2C)C=C1C`, the max response, negative = inhibition is -67.8% (active).
Consider `O=C(NCc1cccs1)c1ccc(Br)o1`, for which the max response, negative = inhibition is 11.4%.
For `Cc1cc(C)nc(N(C#N)CC(=O)Nc2ccccc2)n1`, the max response, negative = inhibition is -15.5%.
With `O=CN1CCN(C2CC(=O)N(c3ccc4c(c3)OCO4)C2=O)CC1` (configuration not stated) the figure was -17.5%; with `O=C(COc1cc2oc(=O)c3c(c2cc1Cl)CCC3)NCCCN1CCOCC1`, -19%; with `COc1ccc(CCCNC(=O)C2Cc3c(-c4cccc(C(N)=O)c4)ccnc3O2)cc1` (configuration not stated), 2.06%.
In the case of `CCN(CC)CCCN=Cc1c(O)n(-c2ccc(C)cc2)c(=O)c2ccccc12`, the max response, negative = inhibition was 9.43%.
With `O=C(NCc1nnc(SCC(=O)N2CCC(Cc3ccccc3)CC2)o1)c1ccco1` the figure was -56.2% (active); with `COc1ccccc1/C=C/C=N/n1c(-c2ccc(Cl)cc2Cl)n[nH]c1=S`, 13.4%.
With `CC(=O)Nc1ccc(S(=O)(=O)N2CCN(CCCOc3cc(C)ccc3C)CC2)cc1`, the max response, negative = inhibition is 15.6%.
On to `O=c1[nH][nH]c2c1[C@H](c1ccc(Cl)cc1)O[C@H](CCc1ccccc1)C2`, for which the max response, negative = inhibition was -23.3%.
`COc1ccccc1-c1cc2nc(NCc3cccc(Cl)c3)ccn2n1`: the max response, negative = inhibition was 7.72%.
The figure for `C=CS(=O)c1sc(Cl)c(N2CCOCC2)c1[N+](=O)[O-]` (configuration not stated) is -84.2% (active).
Turning to `CC(=O)N1Cc2cc(C(=O)NCc3cccc(F)c3)nc(-c3cccc(C4=CCCCC4)c3)c2[C@H]1CCO`, the max response, negative = inhibition was 40.6%.
With `CCc1cc(C(=O)N(CC)CC(=O)Nc2c(F)cccc2F)sc1C` the figure was 0%; with `CN(C)/N=C/c1cc(Cl)cc([N+](=O)[O-])c1O`, -79.8% (active); with `CN(C)C(=O)c1cccc(-c2cnc3c(NC=O)cc(-c4ccc(C(=O)N5CCOCC5)cc4)cn23)c1`, -15.4%.
